High-throughput results as filed in PubChem BioAssay.
Shiga toxin inh = A qHTS for Small Molecule Inhibitors of Shiga Toxin; Vero cells, Shiga toxin protein synthesis inhibition reporter; inhibition, % at 38.7 µM; 290,000 compounds, 9.2% hits; in the data active = inhibition mostly above about 28%, no sharp cut-off; inactive = mostly below about 43%; note: 0% is about no effect
Tb PYK inh = qHTS of Trypanosoma Brucei Inhibitors. TbPYK enzyme, Kinase-Glo Plus ATP luminescence, 45 min. 410,000 compounds, 0.12% hits. pyruvate kinase (Trypanosoma brucei), Q57TT1. AID 624173, 2012. Potency, µM (series often up to 76.8 µM), for inactives: top-dose activity, negative = inhibition, usual class: inhibitors; note: potency is the fitted concentration of half-maximal effect; % is set by controls: 0 for no effect and ±100 for the full control effect; nearly all actives have a fitted effect of over 50% in size
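T. brucei PYK with substrate was exposed to pin-transferred compounds across a concentration series, then started with 130 uM ADP (final). After 45 min at room temperature, Kinase-Glo Plus luminescence was read, normalized and curve-fitted.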
LmPK inhibitor = qHTS Assay for Inhibitors of Leishmania Mexicana Pyruvate Kinase (LmPK); purified LmPK, Kinase-Glo ATP luminescence, 1 h; 290,000 compounds, 0.37% hits; Potency, µM (highest dose often 57.5 µM), without a hit: at the highest dose activity change, negative = inhibition, usual class: inhibitors; note: potency is the fitted concentration of half-maximal effect; % is set by controls: 0 for no effect and ±100 for the full control effect
Target sequence (Q27686 whole entry, looked up): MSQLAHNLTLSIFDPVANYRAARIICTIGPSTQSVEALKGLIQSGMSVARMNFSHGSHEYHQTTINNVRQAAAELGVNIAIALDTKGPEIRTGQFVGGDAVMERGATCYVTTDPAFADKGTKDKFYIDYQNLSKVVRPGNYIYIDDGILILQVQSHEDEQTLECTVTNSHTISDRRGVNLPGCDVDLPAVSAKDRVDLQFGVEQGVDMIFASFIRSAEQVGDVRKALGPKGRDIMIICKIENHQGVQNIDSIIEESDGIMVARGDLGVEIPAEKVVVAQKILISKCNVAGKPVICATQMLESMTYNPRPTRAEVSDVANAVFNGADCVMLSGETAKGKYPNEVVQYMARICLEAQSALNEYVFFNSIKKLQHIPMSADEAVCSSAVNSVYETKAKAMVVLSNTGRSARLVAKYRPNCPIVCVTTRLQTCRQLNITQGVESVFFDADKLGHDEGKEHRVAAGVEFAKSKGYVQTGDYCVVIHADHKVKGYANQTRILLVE
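Purified LmPK (0.1 nM) with 0.5 mM PEP and 0.1 mM ADP in imidazole buffer pH 7.2 with MgCl2/KCl, 1 h at room temperature. ATP formed was read by luciferase luminescence and normalized to no-enzyme and uninhibited controls.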
CHX counter = Cycloheximide Counterscreen for Small Molecule Inhibitors of Shiga Toxin; cell reporter, cycloheximide protein synthesis inhibition counterscreen; max response, %; 300,000 compounds, 12% hits; in the data active = max response mostly above about 13%, no sharp cut-off; inactive = mostly below about 14%; note: read at 38.3 µM for the half of the compounds with a filed dose; 0% is about no effect
Sm TGR inh = qHTS Assay for the Inhibitors of Schistosoma Mansoni Peroxiredoxins | Schistosoma mansoni thioredoxin glutathione reductase (TGR), Q962Y6 | purified TGR, DTNB reduction, TNB absorbance 405 nm | Potency, µM (titrated, usually from 114 µM), without a hit: at the highest dose activity change, negative = inhibition, most hits filed as inhibitors | 360,000 compounds, 3% hits; note: potency is the fitted concentration of half-maximal effect; % is set by controls: 0 for no effect and ±100 for the full control effect; nearly all actives have a fitted effect of over 60% in size
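Kinetic colorimetric format: TGR-catalysed, NADPH-driven DTNB reduction monitored via TNB absorbance. Enzyme dispensed at 20 nM; compound exposure 15 min at room temperature before reaction start.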
FBPA Giardia inh = qHTS Assay for Inhibitors of Fructose-1,6-bisphosphate Aldolase from Giardia Lamblia | A8B2U2 | purified Giardia FBPA | Potency, µM (top dose mostly 59.6 µM), inactives show at the top dose activity, negative = inhibition, hits mostly inhibitors | 290,000 compounds, 0.71% hits | AID 2451, 2010; note: potency is the fitted concentration of half-maximal effect; % is set by controls: 0 for no effect and ±100 for the full control effect; nearly all actives have a fitted effect of over 55% in size
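Giardia FBPA (40 nM reagent) was preincubated 10 min at RT with compound (up to 57.5 uM final), then substrate plus GAPDH/TPI/NAD/arsenate coupling system with diaphorase/resazurin was added; resorufin fluorescence (525/598 nm) was read after 20 min.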
Starred values were filed as active, the others as inactive; ? = inconclusive; / = no result shown. This excerpt belongs to a sample that is enriched for hits. Unless noted, calls come from the whole dose curve; as a rule, active = well fitted curve in the direction sought with a large enough effect; inconclusive = small, poorly fitted or top-dose-only effect, or another doubt; inactive = no such curve, though single readings can be large; an effect the other way counts as inactive or inconclusive.

SMILES	Shiga toxin inh	Tb PYK inh	LmPK inhibitor	CHX counter	Sm TGR inh	FBPA Giardia inh
COc1ccccc1OCCCCOc1ccccc1F	75	-7%	1%	34*	17%	-5%
O=C(NC(=S)NCc1ccccc1)c1ccccc1F	10	/	1%	13	?	/
Nc1nc(SCc2ccccc2Cl)ns1	58*	2%	4%	17*	-2%	-12%
COc1cccc(CC(=O)N[C@@H](CCSC)c2nc3ccccc3[nH]2)c1	-13	5%	8%	2	?	-1%
COc1ccc(CN(Cc2ccco2)c2cnc(S(C)(=O)=O)nc2C(=O)Nc2ccc(C)c(C)c2)cc1	/	-8%	/	/	1%	/
Cc1c(C)n(CCO)c2ncnc(Nc3ccc(F)cc3)c12	69*	0%	5%	18	4%	4%
C/C(=N\NC(=O)c1ccc2c(c1)OCO2)c1ccc(O)cc1	41*	1%	5%	33*	1%	2%
O=C(N/N=C(/c1ccccc1)c1ccncc1)c1ccc2c(c1)OCO2	-5	-11%	-1%	-4	-1%	10%
CC(C)(C)c1cc(C(=O)NC2CC2)n(Cc2ccc(F)cc2)n1	23	3%	1%	-4	11%	1%
COC(=O)CNC(=O)C1CCN(S(=O)(=O)c2cnc[nH]2)CC1	-8	1%	-9%	-8	7%	/
COc1ccccc1N=CC=C1OC(C)(C)C(C)(C)O1	50	3%	9%	10*	-8%	-10%
O=C(CCCOc1ccc(Cl)cc1)N1CCOCC1	30*	-9%	-2%	11	-15%	-1%
CC(SCc1ccccc1)C(=O)Nc1ccccc1-c1ccccc1 (stereo unspecified)	-3	5%	1%	-1	-2%	6%
CCC(=O)Nc1ncc2c(n1)CC(c1ccco1)CC2=O (stereo unspecified)	-3	-3%	-14%	-4	?	-17%
Cc1ccccc1C(=O)O/N=C(\N)c1ccncc1	53*	-7%	?	61*	7%	1%
O=C(COc1ccc(Cl)cc1Cl)OCn1nnc2ccccc2c1=O	-14	4%	5%	2	2%	1%
CCn1c(C(C)NC(=O)c2ccc(OC)c(OC)c2)nc2ccccc21 (stereo unspecified)	70*	-6%	-3%	18*	0%	1%
NC(CSCc1cccc(Br)c1)C(=O)O (stereo unspecified)	-4	-7%	-5%	-4	40µM*	-9%
N#CCc1nc(CSc2nc3ccccc3o2)cs1	70*	-8%	3%	25	0%	1%
COc1cc(/C=C(\C#N)C(=O)Nc2cccc(C(=O)O)c2)ccc1OCc1ccc(Cl)cc1	107*	-7%	4%	52*	-6%	-3%
Cc1nn(-c2nc3ccccc3[nH]2)c(N)c1-c1ccc(Cl)cc1	82*	4%	3%	46*	10%	-13%
Cc1cc(/C=C2\C(=N)N3N=C(CC(=O)N4CCOCC4)SC3=NC2=O)c(C)n1Cc1ccccc1	21	-2%	3%	1	1%	14%
Cc1ccc(-c2nnc(SCC#CCOC(=O)c3ccco3)o2)cc1	47	-2%	-2%	27*	-11%	-3%
O=C(CN1C(=O)S/C(=C\C=C\c2ccccc2)C1=O)Nc1cccc(O)c1	38*	-5%	2%	34*	0%	-3%
O=C(O)CCC(=O)N1CC=C(c2ccccc2)CC1	79*	4%	-1%	50*	-28%	-5%
SMILES	Shiga toxin inh	Tb PYK inh	LmPK inhibitor	CHX counter	Sm TGR inh	FBPA Giardia inh
Cc1ccc(OCC(=O)Nc2nnc(SCc3cc(=O)c4ccccc4[nH]3)s2)cc1	/	28µM*	/	/	0%	/
CCc1ccc(-n2c(CCC(=O)O)ccc2-c2cccs2)cc1	/	-29%	/	/	3.5µM*	/
O=C1CC(SCCc2nc3ccccc3[nH]2)C(=O)N1c1ccc(F)c(Cl)c1 (stereo unspecified)	/	-1%	/	/	/	/
CC(=O)CN1Cc2ccccc2/C1=N\C(=O)Nc1ccccc1	11	4%	-1%	16*	-5%	0%
Nc1cc(C(F)(F)F)ccc1S(=O)(=O)Nc1cccc2c1NCCC2	-4	/	/	-7	/	/
CC(c1nnc(SCC(=O)c2c(N)n(C3CC3)c(=O)[nH]c2=O)n1-c1ccc(F)cc1)N(C)C (stereo unspecified)	/	7%	/	/	0%	/
O=C1CC(c2ccco2)CC2=C1C(c1ccc(O)cc1)n1nc(C(F)(F)F)nc1N2 (stereo unspecified)	4	/	/	-4	/	/
O=C(c1ccc(Cl)c(Cl)c1)c1cnc(Nc2ccccc2)s1	-4	-1%	0%	11	-3%	5%
CCOC(=O)c1ccc(N2C(=O)CC(SCC(N)C(=O)OCC)C2=O)cc1 (stereo unspecified)	20	-4%	5%	11	14µM*	-1%
CN(CCC1CCCCO1)C(=O)CCc1nnc(CCc2ccccc2)o1 (stereo unspecified)	47*	-1%	1%	32*	-25%	/
COc1ccccc1OCCC(=O)Nc1nc(C)cs1	24	1%	-1%	15*	-7%	1%
Cc1ccc(OCc2cc(C(=O)NC(C)Cc3cccnc3)no2)cc1C (stereo unspecified)	98*	-1%	-11%	35*	1%	/
O=C(N/N=C/C1CC=CCC1)c1cc(Br)ccc1O (stereo unspecified)	9	-8%	-3%	31*	-4%	15%
Cc1ccc(C(CC(=O)c2ccco2)SCCO)cc1 (stereo unspecified)	72*	0%	-17%	38*	-3%	1%
CCc1cc2c(cc3c(=O)n(CC(=O)N4CCCCC4)ncn32)s1	/	3%	/	/	10%	/
O=C(Nc1ccccc1C(=O)NCCc1ccc(O)cc1)c1ccco1	20	13%	3%	8	2%	8%
O=S(=O)(Nc1nc2c(s1)CCCC2)c1ccc(Br)cc1	0	2%	3%	6	-15%	-1%
COc1ccc(CCNc2nc3cc(OC)c(OC)cc3c3nc(-c4ccccc4)nn23)cc1OC	/	1%	/	/	-7%	/
COC(=O)C1=C(C(=O)OC)C(c2cc(Cl)ccc2O)c2sc(=O)[nH]c2S1 (stereo unspecified)	-4	-20%	1%	14	40µM*	/
Brc1ccc(-c2cn3ccccc3n2)cc1	52*	-8%	-30%	35*	-9%	-10%
CC(C)(C)c1cc(C(=O)Nc2ccc(F)cc2)n(Cc2ccc(F)cc2)n1	43*	7%	2%	26*	2%	-9%
